Sfp PPTase inh – inhibitors of Bacillus subtilis Sfp phosphopantetheinyl transferase | Q9F4F7 | Biochemical Sfp PPTase activity, qHTS | Potency, µM, for the others: largest response in the series, negative = inhibition, hits mostly inhibitors | 3.5% of 310,000 active | AID 1490;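 also: the enzyme is Sfp with the accession as filed and its product quenches rhodamine fluorescence; 0% = enzyme reaction without inhibitor and -100% = no enzyme wells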
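Buffer: 50 mM Hepes-Na pH 7.6, 10 mM MgCl2, 0.01% Nonidet P-40, 0.01% BSA. Enzyme 15 nM, pre-exposed to compound 15 min; substrates then added and fluorescence change tracked over 30 min.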
ALDH1A1 block – inhibitors of human aldehyde dehydrogenase 1A1; Purified ALDH1A1, NADH fluorescence, propionaldehyde substrate; 7.3% of 220,000 active; Potency, µM (doses to about 75.3 µM), for the others: top-dose activity, negative = inhibition, most hits filed as inhibitors; AID 1030; active = well fitted inhibition curve with a large enough effect, not every such curve was filed as active; inconclusive = small, poorly fitted or top-dose-only effect, or another doubt; inactive = no such curve, though single readings can be large or run the other way;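 also: plate controls were no enzyme wells and a reference inhibitor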
Target sequence (P00352 whole entry, looked up): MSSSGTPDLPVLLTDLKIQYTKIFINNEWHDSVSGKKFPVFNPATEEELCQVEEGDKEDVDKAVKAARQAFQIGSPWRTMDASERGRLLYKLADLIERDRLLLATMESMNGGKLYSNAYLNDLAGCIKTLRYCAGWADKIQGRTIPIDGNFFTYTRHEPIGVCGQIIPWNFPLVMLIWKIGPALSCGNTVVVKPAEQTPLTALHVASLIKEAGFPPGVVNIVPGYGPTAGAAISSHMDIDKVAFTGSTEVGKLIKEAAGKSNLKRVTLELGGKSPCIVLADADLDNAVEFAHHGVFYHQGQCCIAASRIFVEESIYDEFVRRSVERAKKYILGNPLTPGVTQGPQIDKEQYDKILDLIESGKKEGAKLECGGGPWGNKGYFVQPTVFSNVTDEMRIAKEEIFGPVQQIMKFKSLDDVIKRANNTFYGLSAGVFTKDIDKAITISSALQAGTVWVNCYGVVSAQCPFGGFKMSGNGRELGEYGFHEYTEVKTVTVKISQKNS
RORg inh – ROR gamma (mouse) transcription inhibition. P51450. Drosophila S2 Gal4-RORgamma UAS-luciferase reporter, 20 h. Potency, µM (doses to about 53.6 µM), without a hit: at the highest dose activity change, negative = inhibition, hits mostly inhibitors. 5.4% of 310,000 active. AID 2551; also: nearly all actives have a fitted effect of over 60% in size
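Luciferase reporter read in Schneider cells carrying Gal4-RORγ (mouse) and UAS-Photinus luciferase; cells given compound 1 h before 700 uM copper sulfate induction, then incubated 20 h at ambient temperature.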
PLK1 PBD block – PLK1 (human) polo-box domain binding inhibition | Plk1 PBD binding of FITC phosphopeptide, fluorescence polarization | 2.8% of 360,000 active | P53350 | Potency, µM, without a hit: max response, negative = inhibition, hits mostly inhibitors | AID 720504; also: series mostly up to about 57 µM; nearly all actives have a fitted effect of over 65% in size
Gal4-VP16 FLuc – Gal4-VP16 reporter inhibition counter-screen; Drosophila S2 Gal4-VP16 UAS-luciferase, luminescence, 20 h; 3.5% of 310,000 active; Potency, µM (titrated, usually from 53.6 µM), for inactives: at the highest dose activity, negative = inhibition, actives largely listed as inhibitors; AID 2546;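 also: Gal4-VP16 expression switched on by copper sulfate through the metallothionein promoter; nearly all actives have a fitted effect of over 50% in size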
* hit, by the source's call; ? = inconclusive; / = no result given; [ ] = dose if it differs, or a comment. A selection: hits, their analogues and other compounds. The true share with any hit is near 12%. Unless noted, calls follow the shape of the dose curve; as a rule, active = well fitted curve in the direction sought with a large enough effect; inconclusive = small, poorly fitted or top-dose-only effect, or another doubt; inactive = no such curve, though single readings can be large; an effect the other way counts as inactive or inconclusive. Unless noted, % is scaled to controls: 0 for no effect and ±100 for the full control effect; potency is read from the fitted curve at half-maximal effect.

SMILES | Sfp PPTase inh | ALDH1A1 block | RORg inh | PLK1 PBD block | Gal4-VP16 FLuc
Cc1cc2c(cc1C)NC(c1c(C)n(C)n(-c3ccccc3)c1=O)C1=C(CC(C)(C)CC1=O)N2 (centres undefined) | -1% | 22µM* | 13µM* | -28% | -29%
COc1cccc(C(=O)N2CCC[C@@H]2C(=O)N2CCC[C@@H]2C(=O)NCc2ccccc2Cl)c1 | / | / | / | 2% | /
COc1ccccc1-c1nc(=S)c(C(C)=O)c(C)[nH]1 | ? | / | 5.6µM* | -6% | ?
Cc1c(C(=O)NCCSCc2ccco2)cccc1[N+](=O)[O-] | 8% | -5% | ? | -4% | 24%
CCC(C)(C)n1nnnc1C(c1cc2cc(C)cc(C)c2[nH]c1=O)N1CCCC1 (centres undefined) | 25µM* | ? | 43% | -12% | -6%
COCCCn1c(Cc2csc(Nc3ccccc3)n2)nnc1SCC(N)=O | 32µM* | -2% | -17% | ? | -4%
CCN(c1ccccc1)S(=O)(=O)c1ccc(NC(=O)c2nc(S(C)(=O)=O)ncc2Cl)cc1 | 20µM* | / | 6.3µM* | 17µM* | 3.2µM*
COc1cc(C(=O)Oc2ccccc2/C=N/NC(=O)c2ccc(Cl)cc2Cl)cc(OC)c1OC | 14% | 10% | 7.1µM* | -8% | 11µM*
NNc1nc2sc3c(c2c(=O)[nH]1)CCc1ccccc1-3 | ? | -1% | 16µM* | -18% | 18µM*
COC(=O)Nc1ccc(S(=O)(=O)N2CCCCCC2)cc1 | 9% | 2% | 33% | -1% | -3%
COC1=C(OC)C(=O)c2ccccc2C1=O | / | 14µM* | / | / | /
CSc1nnc(-c2cc(Br)ccc2N=Cc2c(C)[nH]n(-c3ccccc3)c2=O)c(=O)[nH]1 | -6% | 19µM* | 19% | -20% | -14%
CCCCn1c(N)c(N(CCC)C(=O)C2CCCC2)c(=O)[nH]c1=O | / | / | / | 0% | /
Nc1c(Cl)cc(N=Nc2ccccc2)cc1Cl | / | / | / | -4% | /
O=C(COC(=O)c1ccc([N+](=O)[O-])o1)Nc1nc2ccccc2s1 | -13% | 32µM* | 34% | -18% | -14%
COc1cccc(/C=N/NC(=O)CNC(=O)/C=C\c2ccccc2)c1O | -5% | / | 2.5µM* | -1% | 3.2µM*
Nc1ccn([C@@H]2O[C@H](C(=O)N3CCCN(Cc4cccs4)CC3)[C@@H](O)[C@H]2O)c(=O)n1 | / | / | / | 6% | /
O=C(NNc1nc(-c2ccccc2)c2cc(Br)ccc2n1)c1ccc(S(=O)(=O)N2CCOCC2)cc1 | 15% | 2% | 7.9µM* | 10% | 13µM*
O=C(c1ccc2c(c1)N(Cc1ccccc1)CCS2)N1CCCCC1 | 40µM* | ? | ? | -12% | ?
CN(c1nccc(=O)[nH]1)C1CCN(c2nc3ccccc3n2Cc2ccc(F)cc2)CC1 | 2% | / | 33% | / | 5%
Cc1cccc(OCc2nc(-c3ccccn3)n[nH]2)c1 | 1% | 7% | 1.6µM* | -3% | 2.8µM*
O=C(C1CCCO1)N1CCN(Cc2c(O)ccc3ccccc23)CC1 (centres undefined) | -22% | ? | -29% | 12µM* | 3%
CN1CCN(C(=S)NC(=O)c2ccccc2Cl)CC1 | -28% | / | 14µM* | -25% | 18µM*
COC(=O)NCC12CC3CC(C1)CC(CNC(=O)OC)(C3)C2 | 15% | 10% | 18% | 12µM* | -4%
CC(C)(C)NC(=O)C(c1cc2ccccc2o1)n1c(-c2ccc(-c3ccccc3)cc2)nc2ccccc21 (centres undefined) | / | / | / | -2% | /
SMILES | Sfp PPTase inh | ALDH1A1 block | RORg inh | PLK1 PBD block | Gal4-VP16 FLuc
COc1ccc(/C=N/n2cnc3c([nH]c4ccccc43)c2=O)cc1CO | 8% | / | 3% | 11µM* | 1%
Cc1cc(OCC(=O)Nc2ccncc2)cc(C)c1Br | -3% | -7% | 0% | -4% | 11µM*
COc1ccc(C#Cc2cnc3c(c2)C(=O)N([C@@H](C)CO)C[C@@H](C)[C@@H](CN(C)CC2CCOCC2)O3)cc1 | / | / | / | -7% | /
CCOC(=O)C1(C)CCCN1C(=O)c1cc(F)ccc1C (centres undefined) | / | / | / | -7% | /
Cc1cccc(-n2c(-c3ccncc3)n[nH]c2=S)c1C | ? | ? | -28% | -3% | -10%
CCOC(=O)c1nn(-c2ccc(OCC)cc2)c2nc(CC(C)C)c(C#N)c(=O)n12 | 50µM* | ? | -20% | -7% | -11%
Cc1cnc(CNc2ncncc2-c2ccccc2C)cn1 | ? | 1% | ? | / | 15%
O=C(COc1cccnc1[N+](=O)[O-])c1c[nH]c2ccccc12 | 2% | ? | ? | -14% | 4%
COc1ccccc1-c1cn[nH]c1-c1ccc(OCc2ccccc2F)cc1O | 14% | -1% | 8.9µM* | 3% | ?
COc1cccc2cc(C(=O)NCCC3=CCCCC3)c(=O)oc12 | -6% | 10µM* | 0% | -26% | 11%
Cn1c(-c2ccccc2)cnc1SCC(=O)N1CCCc2ccccc21 | -5% | 10µM* | ? | -2% | ?
CCOC(=O)C1(CCc2ccccc2)CCN(Cc2nccn2CC)CC1 | 12% | 7% | 7.1µM* | 5% | 11µM*
CN(C(=O)COc1ccc(Oc2ccccc2)cc1)C1CCS(=O)(=O)C1 (centres undefined) | 13% | / | 22% | 14% | 2%
O=C1CC(N2CCN(Cc3ccc4c(c3)OCO4)CC2)C(=O)N1c1cccc(Cl)c1 (centres undefined) | -1% | ? | -26% | -2% | 11%
CCNC(=O)NC(=O)C(C)Sc1nc2cc(C(=O)OC)ccc2c(=O)n1-c1ccccc1 (centres undefined) | 18% | 22µM* | -31% | -10% | ?
CCCCn1c(O)c(N=Nc2ccccc2O)c2ccccc21 | / | / | / | 16% | /
CCCc1ccc(OC(=O)c2cccs2)cc1 | ? | 3% | -7% | -8% | -6%
O=C1CC(NS(=O)(=O)c2cccnc2)CN1c1ccc(Cl)cc1 (centres undefined) | / | / | / | -8% | /
Cn1c(=O)c2cc(NC(=O)Nc3ccccc3)ccc2n1Cc1ccccc1 | / | / | / | -13% | /
Nc1nc(CSc2nc3ccccc3[nH]2)cs1 | 45µM* | ? | ? | -29% | ?
Fc1ccc(Nc2ccnc(-c3ccccc3C(F)(F)F)n2)cc1 | 7% | 2% | 9% | / | 2%
COc1ccc(N2C(=O)CCC(C(=O)NCc3ccccn3)C2c2ccc(F)cc2)cc1 (centres undefined) | 8% | 4% | 14% | 0% | 6%
Cn1c(=O)n(C)c2cc(/C=N/NC(=O)c3ccncc3)ccc21 | 19% | ? | -29% | / | -11%
